# Test results: PubChem BioAssay AID493174 (National Center for Advancing Translational Sciences (NCATS), 2011)
# Records with an inconclusive call do not appear. Active and inactive are the calls of the source. Calls follow the shape of the dose curve; as a rule, active = well fitted inhibition curve with a large enough effect; inconclusive = small, poorly fitted or top-dose-only effect; inactive = flat fitted curve, though single readings scatter.
# Assay: Confirmatory Assay for General miRNAs Modulators and/or Inhibitors/Activators of miR-21: second round cherrypicks
# Conditions: HeLa miR-21 FLuc reporter, luciferase luminescence, 48 h; series mostly up to 38.3 µM; activity, negative = inhibition: at the top concentration
# Source text: MLPCN Grant: 1 R21 NS059478-01 Assay Provider: Qihong Huang, The Wistar Institute NCGC Assay Overview: MicroRNAs (miRNAs) are endogenously encoded small (~20-25 nucleotides), nonprotein-coding RNAs that are involved in post-transcriptional repression of target messenger RNAs (mRNAs) (Le and Hannon, 2004). Estimated to be involved in the regulation of 30% of all protein-coding mRNAs (Filipowicz et al., 2008), miRNAs play a significant role in many biological processes including cellular differentiation and tissue development (Ghildiyal and Zamore, 2009).
# NCGC Assay Protocol Summary: Reagents: HeLa cells stably expressing firefly luciferase (FLuc) under the control of a CMV promoter (upstream) and a miR-21 binding sequence directly downstream of the gene. These cells endogenously express miR-21. Control compounds used were compound C3 (provided by collaborator), N6-phenyladenosine (MP Biomedicals, 0215379625), and DMSO. Assay Summary: 6uL of HeLa miR-21-FLuc cells in assay buffer (DMEM, Invitrogen #21063-029; 10% FBS, HyClone #SH30071.03) were dispensed at 2000cells/well (3.3 x 10^5 cells/mL) into Greiner solid-white TC-treated 1536-well plates using a Multidrop Combi (Thermo Fisher Scientific). Plates were incubated for one hour at 37 degree Celsius, 95% humidity, 5% CO2. These assay plates were then treated with 23nL of compound or DMSO using a Kalypsys pin tool, which allows for delivery of a 24-point titration of each compound to the assay plate, with a final compound concentration ranging from approximately 40uM to 5pM. Assay plates were then incubated for 48 hours. After incubation, plates were allowed to come to RT for one hour prior to delivery of 3uL of 3X luciferase detection reagent. After a 15 minute incubation to allow for cell lysis, luciferase activity was measured using a ViewLux CCD imager (PerkinElmer), with an average exposure time of 2-12 seconds. Keywords: NIH Roadmap, MLPCN, MLSMR, qHTS, miR-21, microRNA, firefly luciferase, FLuc.
SMILES,Potency,"activity, negative = inhibition"
CC(C)c1cc(C(=O)Nc2cccnc2)no1,3.18 µM (active),
O=C(Nc1sc2c(c1C(=O)NCc1ccco1)CCCC2)c1cc(=O)c2ccccc2o1,5.65 µM (active),
CN(c1ccccc1)S(=O)(=O)c1nnc(NC(=O)c2ccco2)s1,,-5.67% (inactive)
C/C(=N/NC(=O)c1ccccc1)c1ccc(NC(=O)C(F)(F)F)cc1,,-18.7% (inactive)
CCc1cc(C(=O)Nc2ccccc2)cs1,3.18 µM (active),
CCCOc1ccc(OC(=O)c2ccc(-c3ccc(CCC)cn3)cc2)cc1,1.26 µM (active),
COC(=O)c1ccccc1NC(=O)Nc1cc(C(C)(C)C)on1,5.65 µM (active),
COc1ccccc1N1CCN(C(=O)c2nc(-c3ccc(C)cc3)n3c2CCCCC3)CC1,,11% (inactive)
Cc1ccc(NC(=O)c2ccc(-c3ccccc3)s2)cc1,5.65 µM (active),
CCC(C)C(=O)N1CCCC(c2nc(-c3cccs3)no2)C1 (stereo not drawn),12.6 µM (active),
CC(=O)N1CCc2cc(CNC(=O)Cc3ccc(F)cc3)ccc21,11.3 µM (active),
CCCCN1CCc2c([nH]c3ccccc23)C1=O,12.6 µM (active),
CCOC(=O)c1cccc(NC(=O)c2cc(CN3CCCC3)on2)c1,1 µM (active),
O=C(NC1CCCCCC1)C1CCN(C(=O)N2CCOc3ccc(Cl)cc32)CC1,,-7.39% (inactive)
Cc1cccc(NC(=O)Nc2ccc(Br)cc2)n1,2.52 µM (active),
CCC(CC)C(=O)Nc1nnc(S(=O)(=O)N2CCCCCC2)s1,,-4.03% (inactive)
Cc1ccc(-c2cc(C(=O)NCC3CCCO3)no2)cc1 (stereo not drawn),4.49 µM (active),
COCCNC(=O)c1ccc2c(c1)ncn2-c1ccc(F)c(F)c1,22.5 µM (active),
Cc1cc(C)c2c(N)c(C(=O)Nc3ccccc3C(F)(F)F)sc2n1,20 µM (active),
COc1ccc(Nc2nc(C)c3ccccc3n2)cc1,6.34 µM (active),
Cc1ccc(C(=O)Nc2ccc3c(c2)ncn3C)cc1,7.11 µM (active),
Cc1ccccc1NC(=O)c1cc2c([nH]c1=O)CC(C)(C)CC2=O,0.711 µM (active),
CCC(C)NC(=O)CCCn1c(=O)c2cccn2c2ccccc21 (stereo not drawn),,-5.57% (inactive)
COc1ccc(N2C(=O)c3ccccc3NC2c2ccc(OC)c(Cn3nnc4ccccc43)c2)cc1 (stereo not drawn),12.6 µM (active),
CCC(=O)Nc1sc(C(=O)Nc2ccccc2)c(C)c1C(=O)OC,2.25 µM (active),
CCOC(=O)C1CCN(C(=O)c2ccc(-n3ccc4ccccc43)s2)CC1,11.3 µM (active),
CC(=O)O[C@H]1C[C@@]2(C)[C@@H](C[C@@H](O)[C@H]3[C@@]4(C)CC[C@@H](O)[C@@H](C)C4CC[C@@]32C)/C1=C(\CCC=C(C)C)C(=O)O (stereo partly drawn),,-6.79% (inactive)
CC(=O)c1ccc(Oc2ncnc3c2oc2ccccc23)cc1,4 µM (active),
